Calls of active or inactive are those of the source.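 The calls were made as follows: active = fitted half-maximal concentration AC50 at or below ten times the highest valid tested dose, with signal falling as DNA is displaced (actives reach about 34 µM in these data); inconclusive = flat fit at moderate signal loss, or poor fit quality; inactive = the rest, including signal rising instead of falling.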
Experiment: DNA intercalators displacing acridine orange, dose response, artefact control for KSHV LANA DNA-binding inhibitor project, biochemical, fluorescence polarization, cherry-picked samples, set 2 (AID 504727)
Settings: AC50: Acridine orange-DNA displacement; series mostly up to 35 µM

| SMILES | AC50 |
| --- | --- |
| O=C(c1cnn2c(-c3ccccc3)cc(-c3ccccc3)nc12)N1CCN(Cc2ccccc2)CC1 | inactive |
| O=C(O)CCCCCn1c(SCC(=O)c2ccc(O)c(O)c2)nc2ccsc2c1=O | 23.8 µM (active) |
| O=C(O)c1ccccc1NC(=O)c1cc(-c2ccccc2)nc2ccccc12 | inactive |
| Oc1ccc2nnc3c(Br)cnn3c2c1 | 8.34 µM (active) |
| Nc1c(/C=C2/C=CC(=O)C(O)=C2)c(=O)nc2sc(CC(=O)N3CCCCC3)nn12 | inactive |
| Fc1ccc(-c2cc(C(F)(F)F)nc(-n3cc(Cl)cn3)n2)cc1 | inactive |
| CN(C)C(=O)c1ccc(NC(=O)COC(=O)C2(c3ccccc3)CCCC2)cc1 | inactive |
| Oc1ccc(-c2nc3ccccn3c2NCc2ccco2)cc1 | inactive |
| COC(=O)C1=COC(C)C2CN3CCc4c([nH]c5ccccc45)C3CC12 (stereo not drawn) | inactive |
| COc1ccc2ccccc2c1C(O)c1nccn1C (stereo not drawn) | 4.01 µM (active) |
| Clc1ccc(-c2nnc3sc(-c4ccc(Br)o4)nn23)cc1 | inactive |
| O=C(CCn1c(=S)oc2ccccc21)N1CCN(c2ccc(F)cc2)CC1 | inactive |
| O=S(=O)(O)c1cc(O)c2cc(Nc3ccccc3)ccc2c1 | inactive |
| COc1cccc(-c2cc(C(=O)N3CCN(S(=O)(=O)c4ccccc4)CC3)[nH]n2)c1 | inactive |
| Cc1noc(C)c1-c1nc(CSc2ccccc2)no1 | inactive |
| Cc1cccc(N(Cc2ccccc2)C(=O)C2CCN(C(=O)c3ccccc3C)CC2)c1 | inactive |
| CCN(C(=O)COC(=O)c1ccc([N+](=O)[O-])o1)C1CCCCC1 | inactive |
| CC(C(=O)Nc1ccccc1)N1C(=O)c2ccccc2C1=O (stereo not drawn) | inactive |
| COc1ccc(N(C(=O)c2ccc(Cl)cc2)C2=CC3CCC(C2)N3C)cc1 (stereo not drawn) | inactive |

| SMILES | AC50 |
| --- | --- |
| CCN(CC)c1ccc2cc(S(=O)(=O)c3ccc(C)cc3)c(=O)oc2c1 | inactive |
| O=C(O)c1ccccc1C1=Nc2ccc(O)cc2Oc2cc(O)ccc21 | 13.4 µM (active) |
| CN1CCc2c(sc(NC(=O)c3ccc4ccccc4c3)c2C(N)=O)C1 | inactive |
| O=C(O)/C(=C\c1cccs1)Sc1nnc(-c2ccc(F)cc2)o1 | inactive |
| Nc1ccc2c3c(cccc13)C(=O)N(c1ccccc1)C2=O | 3.91 µM (active) |
| CCOC(=O)N1CCN(C(=S)NC(=O)c2cccc(OC)c2)CC1 | inactive |
| COc1cccc(NC(=O)N(CCN(C)C)C(C)c2cccnc2)c1 (stereo not drawn) | inactive |
| CN(CC(=O)Nc1ccc(N2CCOCC2)cc1)C(=O)CSc1ccc(Br)cc1 | inactive |
| O=C(Nc1ccc(Br)cn1)c1cccc2ccccc12 | inactive |
| CCOC(=O)CCCn1c(C)nc(=O)c(-c2ccccc2)c1C | inactive |
| Nc1c(/C=C2/C=CC(=O)C(O)=C2)c(=O)nc2sc(CC(=O)N3CCCC3)nn12 | inactive |
| CCN(CC)CCCC(C)n1c2nc(=O)[nH]c(=O)c-2nc2cc(Cl)ccc21 (stereo not drawn) | 0.316 µM (active) |
| CCOC(=O)C1Nc2ccc(C(=O)O)cc2C2C=CCC12 (stereo not drawn) | inactive |
| COC(=O)c1sc(C(F)(F)F)c(-c2ccccc2)c1S(=O)(=O)N1CCOCC1 | inactive |
| Cc1ccc(C(=O)c2coc3ccc(O)c(Cl)c23)cc1 | inactive |
| CCN(Cc1ccccc1)S(=O)(=O)c1cc2[nH]c(=O)c(=O)[nH]c2cc1C | inactive |
| NC1=NC[C@@H](Cc2ccc(O)cc2)N1CCc1cc(C(F)(F)F)cc(C(F)(F)F)c1 | inactive |
| NC(=S)N/N=C/c1ccc(-c2ccc([N+](=O)[O-])cc2)o1 | inactive |
| Cc1cccc(NC(=O)CN2C(=O)NC(C)(c3ccc4ccccc4c3)C2=O)n1 (stereo not drawn) | inactive |

Source: PubChem BioAssay AID504727 (Broad Institute, 2011)
